This is an account of results in PubChem BioAssay AID489042 (NMMLSC, 2010).

The source made the active and inactive calls. Rule as the data show it: active = inhibition score above about 11; inactive = the rest.

The assay can be described thus: S. cerevisiae short- and long-term growth effects – BY4741, OD595, 24 h, dose response (AID 489042). The conditions noted are these: active compounds read high.
Regarding `C[n+]1c2ccccc2nc2ccc(NCCO)cc21`, the inhibition score is 0 (inactive).
For `C[C@]12CCC3C(CC[C@H]4C[C@@H](O)CC[C@]34C)C1CC[C@@H]2OC(=O)[C@H](N)CCCCN` (stereo not given in full), the inhibition score is 0 (inactive).
On to `Nc1cc2nc3ccccc3nc2cc1N`, for which the inhibition score was 0 (inactive).
With `C[C@]12CCC3C(CC[C@H]4C[C@@H](O)CC[C@]34C)[C@H]1CC[C@H]2O` (stereo not given in full), the inhibition score is 0 (inactive).
In the case of `CC(=O)O[C@H]1CCC2C3CC[C@H]4[C@@H](O)[C@H](O)CC[C@]4(C)C3CC[C@@]21C` (stereo not given in full), the inhibition score was 0 (inactive).
Take `Cn1c(O)c(C(=Nc2ccc(F)cc2)c2ccccc2Cl)c(=O)n(C)c1=O`: the inhibition score was 10 (inactive).
On to `CNc1ccc2nc3ccccc3[n+](C)c2c1`, for which the inhibition score was 0 (inactive).
Turning to `C#C[C@]1(O)[C@H](O)CC2C3CC[C@H]4C[C@@H](O)CC[C@]4(C)C3CC[C@@]21C` (stereo not given in full), the inhibition score is 0 (inactive).
On to `C=C1C(O)[C@@H]2O[C@]3(CC[C@H](/C=C/C(C)[C@@H]4CC(C)=CC5(O[C@H](C[C@@](C)(O)C(=O)O)CCC5O)O4)O3)CC[C@H]2O[C@@H]1C(O)CC(C)[C@H]1OC2(CCCCO2)CCC1C` (stereo not given in full), for which the inhibition score is 21 (active).
Consider `C[C@]12CCC3C(CC[C@H]4C[C@H](O)CC[C@]34C)C1C[C@@H](CCCCl)[C@@H]2O` (stereo not given in full), for which the inhibition score is 10 (inactive).
For `Oc1cccc2nc3ccccc3nc12`, the inhibition score was 21 (active).
For `O=c1[nH]c(O)c(C=Nc2ccc(F)c(Cl)c2)c(=O)[nH]1`, the inhibition score is 0 (inactive).
Consider `C[C@]12CCC3C(CC[C@H]4C[C@H](O)CC[C@]34C)C1CCC2=O` (stereo not given in full), for which the inhibition score is 0 (inactive).
In the case of `Cn1c(=O)[nH]c2nncnc2c1=O` it was 0 (inactive).
On to `OCC[n+]1c2ccccc2nc2ccc(N3CCOCC3)cc21`, for which the inhibition score was 0 (inactive).
